Only a selection was taken, and hits are over-represented in it overall.
Ub-GFP proteasome: proteasome inhibitors stabilizing ubiquitin-GFP reporter. Ubiquitin-GFP reporter cells, proteasome inhibition, GFP fluorescence; response scale: untreated = 0%, 10 µM MG-132 = 100%. Potency, µM (highest dose often 45.9 µM), inactives show at the top dose activation (GFP accumulation), most hits filed as activators. 67,000 tested, under 10 active; active means well fitted activation curve with a large enough effect, not every such curve was filed as active; inconclusive means small, poorly fitted or top-dose-only effect, or another doubt; inactive means no such curve, though single readings can be large or run the other way
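U2OS cells stably expressing ubiquitin(G76V)-GFP, seeded overnight in 0.5% FBS medium, were exposed to compounds (qHTS, 46 uM to 2.9 nM) for 4 hr at 37 °C. GFP-positive cells were counted by laser cytometry (488 ex/515 em), normalized between basal and 10 uM MG-132.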
ALOX15B inhib: inhibitors of human 15-lipoxygenase 2 (ALOX15B) | purified 15hLO-2, xylenol orange hydroperoxide absorbance | Potency, µM (top dose mostly 57.1 µM), inactives show at the highest dose activity change, negative = inhibition, hits mostly inhibitors | 110,000 tested, 0.56% active; further: on the % scale 0 is the no-effect control and ±100 the full control effect; nearly all actives have a fitted effect of over 60% in size
Target sequence (O15296 whole entry, looked up): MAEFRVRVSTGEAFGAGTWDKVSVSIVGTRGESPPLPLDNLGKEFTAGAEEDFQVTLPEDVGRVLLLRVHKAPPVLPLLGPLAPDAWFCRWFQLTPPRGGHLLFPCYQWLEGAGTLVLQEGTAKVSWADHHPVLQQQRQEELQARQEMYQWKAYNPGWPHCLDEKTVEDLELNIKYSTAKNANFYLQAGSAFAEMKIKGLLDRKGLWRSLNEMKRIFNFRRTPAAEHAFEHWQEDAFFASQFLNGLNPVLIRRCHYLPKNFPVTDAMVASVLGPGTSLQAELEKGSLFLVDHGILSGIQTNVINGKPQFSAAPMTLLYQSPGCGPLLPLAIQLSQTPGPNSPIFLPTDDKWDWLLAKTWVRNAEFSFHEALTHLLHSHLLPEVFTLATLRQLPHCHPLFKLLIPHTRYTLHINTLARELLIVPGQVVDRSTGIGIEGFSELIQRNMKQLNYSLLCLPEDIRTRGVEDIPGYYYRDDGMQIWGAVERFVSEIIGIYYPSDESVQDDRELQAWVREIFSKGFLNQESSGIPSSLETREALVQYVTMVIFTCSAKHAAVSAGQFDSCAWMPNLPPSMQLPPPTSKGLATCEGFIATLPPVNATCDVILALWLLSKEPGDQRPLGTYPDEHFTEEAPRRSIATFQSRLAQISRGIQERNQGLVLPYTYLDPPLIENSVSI
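Purified human 15hLO-2 (50 nM final) preincubated with compounds 15 min at room temperature in 25 mM Hepes pH 7.5, 0.01% Triton X-100, then 45 uM arachidonic acid added for 90 min; hydroperoxide detected via ferrous/xylenol orange, 573/405 nm absorbance ratio.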
USP2a inhib: blocks human ubiquitin-specific protease USP2a | O75604 | USP2a enzymatic assay, qHTS inhibition | Potency, µM (doses to about 38.3 µM), without a hit: top-dose activity change, negative = inhibition, actives largely listed as inhibitors | 60,000 tested, 0.1% active | AID 927; further: nearly all actives have a fitted effect of over 60% in size
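USP2 core (20nM final) preincubated 30 min RT with compound, then Ub-PLA2 20nM and NBD C6-HPC 20uM final added; buffer 20mM Tris-HCl pH 8.0, 2mM CaCl2. Fluorescence Ex 460/Em 535 read at 0 and 2.5 h; normalized to NEM.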
ALOX15 inhib: inhibitors of human 15-lipoxygenase (ALOX15). 74,000 tested, 1.4% active. purified 15hLO-1, xylenol orange hydroperoxide absorbance. P16050. Potency, µM (series often up to 57.1 µM), for the others: top-dose activity change, negative = inhibition, usual class: inhibitors; further: on the % scale 0 is the no-effect control and ±100 the full control effect; nearly all actives have a fitted effect of over 55% in size
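Purified human 15hLO-1 (40 nM) in 25 mM Hepes pH 7.5, 0.01% Triton X-100, preincubated 15 min RT with compound, then 50 uM arachidonic acid for 6 min. Hydroperoxide read by ferrous/xylenol orange, 30 min; 573/405 nm absorbance ratio gave progress.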
Casp7 inh: blocks human caspase-7 allosterically or competitively; recombinant caspase-7, Ac-DEVD-AFC fluorescence rate; P55210; 75,000 tested, 0.02% active; AID 889; Potency, µM (titrated, usually from 57.5 µM), inactives show at the top dose activity change, negative = inhibition, actives largely listed as inhibitors; active means well fitted inhibition curve with a large enough effect in the main read-out, with a control signal flat, not every such curve was filed as active; inconclusive means small, poorly fitted or top-dose-only effect, or a change in a side signal; further: % of control where 0% means no effect
Caspase-1 inhib: caspase-1 (human) inhibition, allosteric or competitive; Caspase-1 enzyme, Ac-WEHD-AFC fluorogenic rate; Potency, µM (doses to about 57.5 µM), for the others: top-dose activity change, negative = inhibition, most hits filed as inhibitors; 75,000 tested, 0.03% active;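 further: plate controls were vehicle for no effect and no substrate for full effect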
An asterisk follows results filed as active. Unless noted, the call rests on the fitted dose curve; in most records, active means well fitted curve in the direction sought with a large enough effect; inconclusive means small, poorly fitted or top-dose-only effect, or another doubt; inactive means no such curve, though single readings can be large; an effect the other way counts as inactive or inconclusive. Potency means the concentration at half of the fitted maximal effect.

How did CCOC(=O)c1c(C)[nH]c(N=Nc2ccc(C)cc2C)c1C do in these assays?
ALOX15B inhib: -16.6%

What do the screens show for `CCOC(=O)C1=C(C)Nc2ccc(C)cc2S1`?
ALOX15B inhib: 3.98µM*

How did Cc1ccc(-c2cc(C(=O)NC3=NCCS3)c3cc(Br)ccc3n2)o1 do in these assays?
Ub-GFP proteasome: -1.4%; ALOX15B inhib: inconclusive; USP2a inhib: 18.9%; ALOX15 inhib: 12.6µM*; Casp7 inh: -6.8%; Caspase-1 inhib: -4.0%

How did CCOC(=O)c1cc(-c2ccccc2)sc1NC(=S)Nc1cc(C)ccn1 do in these assays?
ALOX15B inhib: 10µM*

What do the screens show for `CC1(C)Cc2c(c(N3CCCC3)[nH]c(=S)c2C#N)CO1`?
ALOX15B inhib: -7.2%

Results for Cc1ccc(C)c2nc(N3CCCC3)c(C#N)cc12 ?
Ub-GFP proteasome: -4.2%; ALOX15B inhib: 9.8%; USP2a inhib: 103.8%; ALOX15 inhib: 12.6µM*; Casp7 inh: inconclusive

What do the screens show for `O=C(Nc1ccc(S(=O)(=O)NCCc2ccccc2)cc1)c1ccc(Br)o1`?
Ub-GFP proteasome: -0.6%; ALOX15B inhib: -6.0%; USP2a inhib: 9.1%; ALOX15 inhib: -23.8%; Casp7 inh: -9.2%; Caspase-1 inhib: -5.2%

How did CCc1cccc(NC(=O)Nc2cccs2)c1 do in these assays?
Ub-GFP proteasome: -3.0%; ALOX15B inhib: -24.8%; USP2a inhib: 23.5%; ALOX15 inhib: 12.6µM*; Casp7 inh: -4.6%; Caspase-1 inhib: -3.0%

How did COc1cccc(-c2nc(N(C)Cc3ccco3)c3ccccc3n2)c1 do in these assays?
Ub-GFP proteasome: 3.7%; ALOX15B inhib: -14.2%; USP2a inhib: -29.6%; ALOX15 inhib: 10µM*; Casp7 inh: -23.3%; Caspase-1 inhib: -15.3%

What do the screens show for `OC[C@@H]1O[C@@H](n2cnc3c(Nc4ccccc4)ncnc32)[C@@H](O)[C@H]1O`?
Ub-GFP proteasome: 0.1%; ALOX15B inhib: -7.8%; USP2a inhib: 1.6%; ALOX15 inhib: -2.7%; Casp7 inh: -0.2%; Caspase-1 inhib: 4.2%

How did CCC(CC)c1nnc(NC(=O)c2cccc(S(=O)(=O)N3CCc4ccccc43)c2)s1 do in these assays?
ALOX15B inhib: 14.5%

Results for CC1(C)CC[C@]2(C(=O)O)CC[C@]3(C)C(=CC[C@@H]4[C@@]5(C)CC[C@H](O)C(C)(C)[C@@H]5CC[C@@]43C)[C@@H]2C1 ?
Ub-GFP proteasome: 1.3%

How did Cc1cc2c(ccc3[nH]onc32)n1 do in these assays?
Ub-GFP proteasome: -2.6%; ALOX15B inhib: -11.0%; USP2a inhib: 15.9%; ALOX15 inhib: 20µM*; Casp7 inh: inconclusive; Caspase-1 inhib: inconclusive

What do the screens show for `CCOC(=O)c1cc(-c2ccccc2)sc1NC(=O)C(C)(C)C`?
ALOX15B inhib: 3.9%

Results for N=c1c(C(=O)NCc2ccco2)cc2c(=O)n3ccccc3nc2n1CCc1ccccc1 ?
Ub-GFP proteasome: 7.7%; ALOX15B inhib: -18.8%; USP2a inhib: 38.8%; ALOX15 inhib: 12.6µM*; Casp7 inh: inconclusive

Results for COc1cc(CNc2cc(C)ccc2C)cc(OC)c1OC ?
ALOX15B inhib: 1.4%; ALOX15 inhib: 2.9%; Casp7 inh: 0.5%; Caspase-1 inhib: -0.9%
